The campaign covered roughly 330,000 compounds. About 4,200 (1.3%) were called active. Inconclusive results (about 6%) are left out. The entries come from a sample that favours actives as a whole. Values without a mark were called inactive. Calls follow the shape of the dose curve; as a rule, active = well fitted activation curve with a large enough effect; inconclusive = small, poorly fitted or top-dose-only effect; inactive = no such curve, though single readings can be large or run the other way.
test: qHTS screen for small molecules that induce genotoxicity in human embryonic kidney (HEK293T) cells expressing luciferase-tagged ELG1; conditions: HEK293T ELG1-luciferase reporter, luminescence, 16 h; series mostly up to 46 µM; activity change, positive = activation: at the top concentration; also: nearly all actives have a fitted effect of over 60% in size; as to activity change, positive = activation: % of control where 0% means no effect
Outline: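 Step 1: seed 2,000 HEK293T ELG1-luciferase cells per well. Step 2: add compound or DMSO, incubate 16 hr at 37 °C. Step 3: ONE-Glo, 30 min at room temperature, read luminescence.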
Potency is read from the fitted curve at half-maximal effect.

Going from `CC(=O)c1c(OCC(=O)N(C)C2CCCCC2)ccc2c(C)cc(=O)oc12` to `CN(C(=O)COC(=O)c1cc(=O)[nH]c2ccccc12)C1CCCCC1`, the “activity change, positive = activation” value rises from 3.2% to 18.4%.

First: Clc1ccccc1SCc1nc2ccccc2[nH]1
Second: COc1ccccc1CSc1ncc(-c2ccc([N+](=O)[O-])cc2)[nH]1
The “activity change, positive = activation” value of the first is higher: 15% for the first, -0.532% for the second.

Going from `CC[C@]1(C(=O)OC)[C@H]2C(=O)N(Cc3ccccc3)C(=O)[C@H]2[C@H]2CN=C(SCc3ccc(Cl)cc3)N21` to `CC1(c2ccccc2)NC(=O)N(CC(=O)N2CC(=O)Nc3ccccc32)C1=O` (stereo not drawn), the “activity change, positive = activation” value rises from -5.96% to 0.668%.

Compared with `O=C(C[C@@H]1C/C=C\CCC(=O)OC[C@@H]2CCCN2C1=O)NCCO`, `CC(C)(C)OC(=O)C[C@@H]1C/C=C\C[C@@H](CC(=O)NCCO)C(=O)N[C@H](Cc2c[nH]c3ccccc23)COC1=O` is lower in “activity change, positive = activation” value: 3.18% for the first, 0.381% for the second.

Going from `CCCCNc1c(-c2cccc(Sc3ccc(OC)cc3)c2)nc2ccccn12` to `CC(C)CC1NC(=O)c2cc(Cl)ccc2-n2c1nc1ccccc1c2=O` (stereo not drawn), the “activity change, positive = activation” value rises from -5.54% to 0.392%.

First: CN1CCN(c2ccc(NC(=O)c3ccc4c(c3)[nH]c(=O)n4Cc3ccc(F)cc3)cc2)CC1
Second: CN1CCN(c2ccc(NC(=O)c3cc(Cl)c4c(c3)OCCO4)cc2)CC1
The “activity change, positive = activation” value of the first is lower: -2.36% for the first, 9.93% for the second.

Compared with `N#Cc1cc([N+](=O)[O-])ccc1NC(=O)COC(=O)c1cnccn1`, `COC(=O)c1ccc(OC(=O)c2cnccn2)cc1` is higher in “activity change, positive = activation” value: -4.95% for the first, 0.398% for the second.

Compared with `O=C(NCCCNC(=O)c1ccccc1Cl)c1cnccn1`, `Cc1ccccc1NC(=O)CSC(=O)c1ccccc1` is lower in “activity change, positive = activation” value: 1.2% for the first, -4.93% for the second.

First: Cc1ccc(C)c(S(=O)(=O)N2CCN(c3ncnc4sccc34)CC2)c1
Second: COc1cc(C)ccc1OCC(=O)OCC(=O)c1ccc[nH]1
The “activity change, positive = activation” value of the first is lower: -12.2% for the first, 3.48% for the second.

Going from `Cn1nnnc1SCC(=O)Nc1nc2ccccc2s1` to `Cc1ccnc(NC(=O)c2ccco2)n1`, the “activity change, positive = activation” value falls from 14.9% to 4.05%.

Compared with `O=C(Nc1cc(C(F)(F)F)ccc1Cl)c1cc(C2CC2)on1`, `Cc1nn(Cc2ccc(Cl)c(Cl)c2)c(C)c1NC(=O)c1cc(C2CC2)on1` is higher in “activity change, positive = activation” value: -1.5% for the first, 2.15% for the second.

In the case of `C=CC[C@@H](CC(=O)N[C@@H](CO)Cc1ccccc1)C(=O)N[C@H](COC(=O)[C@H](CC=C)CC(=O)OC(C)(C)C)Cc1ccccc1`, the “activity change, positive = activation” value is reported as 10.3%.

In the case of `COc1ccccc1CSc1nc2ccccc2[nH]1`, the Potency is reported as 23.1 µM (active).
For `CN1CCN(c2ccc(NC(=O)c3ccccc3)cc2)CC1`, the Potency was 10.3 µM (active).
With `Cn1c(=NC(=O)c2cnccn2)sc2ccccc21` the Potency was 8.2 µM (active).
For `Cc1ccnc(Nc2nc3ccccc3s2)n1`, the Potency was 2.06 µM (active).
For `CSc1ccccc1NC(=O)c1cc(C2CC2)on1`, the Potency was 23.1 µM (active).
